This note sets out measurements from article PMC10668032, “Altered binding affinity of SIX1-Q177R correlates with enhanced WNT5A and WNT pathway effector expression in Wilms tumor”.

Whole data set: some 33,000 sequences, median “e-score” near -0.053, cut for the highest 2% near 0.38. The sample as a whole holds a higher share of the highest values than the screen did.

The test deals with T1, SIX1 homeodomain (reference allele) (human, UniProt Q15475 108-198).
T1 sequence: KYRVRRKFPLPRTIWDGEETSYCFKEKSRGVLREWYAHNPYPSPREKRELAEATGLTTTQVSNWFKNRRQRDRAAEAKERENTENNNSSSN
The test can be described thus: universal protein binding microarray; Universal all-10-mer PBM (8x60K, AMADID 030236), 300 nM GST-tagged protein, Alexa Fluor 488 anti-GST; buffer, salt, pH and temperature not stated (as in Berger); high values mean tight binding. Particulars: protein: ivt; tags: N-terminal GST; dsDNA, one strand shown. A digest of the protocol:
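GST-tagged homeodomains were made by in vitro transcription/translation and quantified by anti-GST western blot against a recombinant GST standard curve. They were applied in duplicate at 300 nM final concentration to universal 'all 10-mer' protein binding microarrays (8×60K format). Binding was quantified as 8-mer E-scores with the Universal PBM Analysis Suite.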
In the case of ACATTGAT, the binding signal came to 0.154 ± 0.01 E-score.

For CCACGATC, the binding signal was found to be 0.195 ± 0.0938 E-score.

As for ATACGTAG, the binding signal worked out at 0.276 ± 0.0521 E-score.

Take GCGGATAA: the binding signal was 0.317 ± 0.0316 E-score.

Consider ATGGGATA, for which the binding signal was 0.36 ± 0.00494 E-score.

Take GTGTCGGA: the binding signal came to 0.322 ± 0.041 E-score.

Consider GGGAAACC, for which the binding signal worked out at 0.162 ± 0.106 E-score.

In the case of CACCGGCA, the binding signal came out at 0.188 ± 0.0219 E-score.

As for CTCTGATA, the binding signal was 0.312 ± 0.08 E-score.

For the sequence ACACCTAA, the binding signal was found to be 0.261 ± 0.0204 E-score.

With CGATCCCG, the binding signal was 0.332 ± 0.04 E-score.

On to GACGTATC, for which the binding signal is 0.42 ± 0.0354 E-score.

As to GATAGTCC, the binding signal stood at 0.24 ± 0.023 E-score.

Consider GATCAACC, for which the binding signal was 0.319 ± 0.0399 E-score.

Take CCCTTGGA: the binding signal amounted to 0.213 ± 0.00655 E-score.

For GCGACCGA, the binding signal stood at 0.151 ± 0.024 E-score.

In the case of GAGTATCA, the binding signal was found to be 0.47 ± 0.0248 E-score.

Regarding ACACCAAA, the binding signal came to 0.263 ± 0.0137 E-score.

CATATCGC: the binding signal was found to be 0.424 ± 0.0197 E-score.

Take ACGTGATA: the binding signal stood at 0.344 ± 0.0436 E-score.

Turning to ATCGAGTA, the binding signal turned out to be 0.226 ± 0.00853 E-score.

Regarding CACGGATA, the binding signal came to 0.397 ± 0.0101 E-score.

ATTGGGGG: the binding signal was 0.152 ± 0.0367 E-score.

As for ATCATGAT, the binding signal was 0.3975 ± 0.000976 E-score.

TGGATACA: the binding signal turned out to be 0.351 ± 0.0427 E-score.

As to GTATCACA, the binding signal is 0.476 ± 0.00651 E-score.

With ATAAATAC, the binding signal was 0.163 ± 0.0133 E-score.

CTTCGATA: the binding signal was 0.342 ± 0.0398 E-score.

For the sequence ACCGGATC, the binding signal worked out at 0.417 ± 0.0393 E-score.

For the sequence ACAGGTAT, the binding signal worked out at 0.312 ± 0.0224 E-score.

As to GTGATCGA, the binding signal worked out at 0.159 ± 0.103 E-score.

TATCCCGA: the binding signal came out at 0.315 ± 0.0248 E-score.

As to CCATAGGG, the binding signal is 0.162 ± 0.116 E-score.

Regarding GGATGGGA, the binding signal was found to be 0.195 ± 0.0444 E-score.

As for ACGGGTAT, the binding signal worked out at 0.435 ± 0.0111 E-score.

Regarding GAGTATAC, the binding signal came to 0.262 ± 0.0252 E-score.

With CGTATCTA, the binding signal is 0.349 ± 0.0276 E-score.

As for CGGAGATA, the binding signal turned out to be 0.314 ± 0.0255 E-score.

Regarding ATAGCGGC, the binding signal came out at 0.194 ± 0.00861 E-score.

Turning to ATCGCGAT, the binding signal is 0.334 ± 0.0159 E-score.

As to ACATATCG, the binding signal is 0.389 ± 0.0479 E-score.

GATACTCC: the binding signal amounted to 0.45 ± 0.00694 E-score.

Turning to ACGACACC, the binding signal turned out to be 0.432 ± 0.024 E-score.

CCCTCATC: the binding signal was found to be 0.176 ± 0.0843 E-score.

Regarding AGATCGAT, the binding signal amounted to 0.345 ± 0.0116 E-score.

As for GAGATACA, the binding signal was determined as 0.332 ± 0.0042 E-score.

Consider AATGATCC, for which the binding signal turned out to be 0.424 ± 0.011 E-score.

With CGGGGAGA, the binding signal was 0.182 ± 0.0823 E-score.

Turning to ATCCCTTC, the binding signal is 0.303 ± 0.0125 E-score.

Regarding ATCCGAGC, the binding signal amounted to 0.24 ± 0.00809 E-score.

In the case of CGGTGATC, the binding signal amounted to 0.351 ± 0.0309 E-score.

Take TCACACCA: the binding signal was 0.195 ± 0.0562 E-score.

Take ATCTCAGA: the binding signal was determined as 0.31 ± 0.0258 E-score.

With AGGTGTCC, the binding signal was 0.274 ± 0.042 E-score.

Turning to GCGATCGA, the binding signal is 0.199 ± 0.0473 E-score.

Regarding CTATCGCA, the binding signal was determined as 0.186 ± 0.0165 E-score.

For the sequence ATACACTG, the binding signal was found to be 0.338 ± 0.00871 E-score.

Consider AGACGGGA, for which the binding signal is 0.2 ± 0.0154 E-score.

For ATCACGGA, the binding signal stood at 0.288 ± 0.0444 E-score.

Regarding TACCCACA, the binding signal was found to be 0.196 ± 0.0401 E-score.

On to ACCGGATA, for which the binding signal was 0.364 ± 0.00187 E-score.

Regarding AGGTATAA, the binding signal amounted to 0.242 ± 0.0818 E-score.

With ATCACTTG, the binding signal came to 0.29 ± 0.0319 E-score.

On to AATCCGGT, for which the binding signal amounted to 0.252 ± 0.0106 E-score.

Regarding AGAGTATC, the binding signal worked out at 0.465 ± 0.0179 E-score.

For the sequence GAAGATAC, the binding signal worked out at 0.354 ± 0.0356 E-score.

For GGGTATGA, the binding signal was found to be 0.27 ± 0.0161 E-score.

On to ACGCGATC, for which the binding signal is 0.275 ± 0.00505 E-score.

Turning to ACTAATCC, the binding signal came out at 0.228 ± 0.027 E-score.

As for CGAATACG, the binding signal is 0.2 ± 0.0406 E-score.

As for AGATACAT, the binding signal was 0.329 ± 0.00303 E-score.

GGCTGATA: the binding signal is 0.422 ± 0.00103 E-score.

As to AGTACACC, the binding signal stood at 0.209 ± 0.0287 E-score.

For ATATGGGG, the binding signal stood at 0.4 ± 0.0352 E-score.

With CCCGGGTC, the binding signal is 0.288 ± 0.0806 E-score.

Take TATCTGCA: the binding signal came to 0.284 ± 0.0307 E-score.

For ACGCATAT, the binding signal came out at 0.233 ± 0.00465 E-score.

CTATACCC: the binding signal worked out at 0.369 ± 0.00624 E-score.

As for ATGGGATC, the binding signal worked out at 0.368 ± 0.0389 E-score.

Take ATACGAAG: the binding signal came out at 0.199 ± 0.0115 E-score.

As for ATATCAGG, the binding signal came to 0.403 ± 0.0398 E-score.

Turning to CCGTATAG, the binding signal turned out to be 0.239 ± 0.00962 E-score.

As to ATACAAGA, the binding signal was 0.239 ± 0.0188 E-score.

For the sequence AGGATATC, the binding signal came out at 0.466 ± 0.0183 E-score.

With GATTACAC, the binding signal was found to be 0.164 ± 0.0334 E-score.

Turning to GATGATCC, the binding signal turned out to be 0.45356 ± 0.000438 E-score.
